Measurements published in PubChem BioAssay AID488969 (Vanderbilt High Throughput Screening Facility, 2010).
Whole data set: some 110,000 compounds, median “z-score” near -0.1, cut for the highest 2% near 2. This is one part of a sample in which the highest values are shown more often than they occur. Active and inactive are the calls of the source.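 How the source made its calls: active means z-score in the third read window above 3 or below -3; inactive means the rest.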

molecular target: Metabotropic glutamate receptor 8 (Rattus norvegicus) (UniProt P70579); test: mGluR8 Gi/Go-coupled signaling modulation – cell-based, rat, thallium flux, HTS, primary screen (AID 488969); conditions: HEK293 rat mGluR8, GIRK (G protein-gated inwardly rectifying potassium channel) thallium flux, FluoZin2; at 10 µM; stronger effect = higher value; submaximal glutamate (EC20) added with thallium
Sequence (P70579 whole entry, looked up): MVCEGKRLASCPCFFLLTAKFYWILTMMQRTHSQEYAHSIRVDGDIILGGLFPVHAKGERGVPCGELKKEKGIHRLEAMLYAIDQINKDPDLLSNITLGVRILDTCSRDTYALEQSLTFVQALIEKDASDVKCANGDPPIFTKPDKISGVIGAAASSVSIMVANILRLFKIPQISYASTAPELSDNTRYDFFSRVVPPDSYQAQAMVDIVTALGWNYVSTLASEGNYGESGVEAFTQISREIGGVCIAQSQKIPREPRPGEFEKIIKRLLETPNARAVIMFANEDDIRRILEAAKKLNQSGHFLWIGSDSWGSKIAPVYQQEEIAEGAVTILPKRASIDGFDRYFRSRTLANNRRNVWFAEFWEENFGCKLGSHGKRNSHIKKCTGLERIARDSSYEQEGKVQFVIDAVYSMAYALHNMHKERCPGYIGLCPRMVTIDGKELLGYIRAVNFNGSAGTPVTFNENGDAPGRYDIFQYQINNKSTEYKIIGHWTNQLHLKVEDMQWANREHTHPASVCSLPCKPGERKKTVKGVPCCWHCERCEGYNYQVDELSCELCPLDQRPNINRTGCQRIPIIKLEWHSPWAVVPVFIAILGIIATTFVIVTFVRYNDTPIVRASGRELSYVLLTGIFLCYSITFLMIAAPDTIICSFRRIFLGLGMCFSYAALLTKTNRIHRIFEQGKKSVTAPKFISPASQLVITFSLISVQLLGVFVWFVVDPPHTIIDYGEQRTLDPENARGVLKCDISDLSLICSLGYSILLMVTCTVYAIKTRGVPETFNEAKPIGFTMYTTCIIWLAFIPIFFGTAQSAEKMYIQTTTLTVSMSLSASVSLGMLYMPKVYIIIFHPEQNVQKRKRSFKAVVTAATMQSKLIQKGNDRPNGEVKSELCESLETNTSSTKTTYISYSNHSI

Structure (SMILES)	z-score
CCC(=O)Nc1ccc(S(=O)(=O)N2CCCCC2)cc1OC	0.0489
CCOC(=O)C1CCN(C(=O)c2cccc(Cl)c2)CC1	0.0552
O=C(Nn1cnnc1)c1cc2cc(Br)ccc2oc1=O	4.37 (active)
Cc1cc(C(=O)NNC(=S)NCC(C)C)cs1	0.377
O=C(NCc1ccccn1)c1cc(-c2ccccc2)nc2ccccc12	-0.314
Cc1c(Cl)cccc1NC(=S)NCc1cccn1C	0.262
Cc1cc(C)c2oc(C(=O)Nc3nnc(C(C)C)s3)cc(=O)c2c1	-0.0364
Cc1cccc(OCC(=O)Nc2nc3ccc([N+](=O)[O-])cc3s2)c1	2.05
Nc1nc(SCC(=O)NC2CCCC2)[nH]c(=O)c1-c1ccccc1	-0.603
CCOC(=O)N/N=C(C)/C=C/c1ccco1	0.31
CC(C)(C)NC(=O)C(=O)NNC(=O)COc1ccccc1	0.182
Cc1ccc(/C=N/NC(=O)c2cc3c(ccc4ccccc43)o2)cc1[N+](=O)[O-]	-0.185
COc1cc(C(=O)NCc2nnc(SCC(=O)NCc3ccccc3)o2)cc(OC)c1OC	1.55
CN(C)CCN1C(=O)c2oc3ccc(F)cc3c(=O)c2C1c1ccncc1 (stereo unspecified)	-0.265
COC(=O)c1sc(NC(=S)NC(=O)c2cccc(C)c2)nc1C	4.51 (active)
CCc1nc2c(sc3nc4c(cc32)COC(C)(C)C4)c(=O)n1Cc1ccccc1	-0.115
OCCCc1nc2n(n1)C(c1cccs1)C=C(c1ccccc1)N2 (stereo unspecified)	2.68
O=C(Cn1nc(-c2ccc(Cl)cc2)c2ccccc2c1=O)Nc1cccnc1	-0.258
COc1cccc2[nH]c3c(N4CCC(C(N)=O)CC4)ncnc3c12	0.0357
O=C(COC(=O)C1=Cc2ccccc2OC1)NC1CCCC1	-0.184
CCOC(=O)c1c(NC(=O)c2ccc(C)cc2)sc2c1CC(C)(C)OC2	-0.222
Cc1ccccc1N=Nc1c(C)[nH]n(C(N)=S)c1=O	2.97
COc1ccc(NC(=O)c2cc(Cl)ccc2NC(=O)c2ccco2)c(OC)c1	0.354
O=C(NNC(=O)C1CCN(Cc2ccccc2)CC1)c1cccc(Cl)c1	0.0829

Structure (SMILES)	z-score
O=C(Nc1ccc2c(c1)oc1ccccc12)c1ccc2c(c1)OCO2	0.81
Cc1nc2ccc(F)cc2cc1C(=O)NCc1ccco1	-0.0284
CCCCC(=O)Nc1ccc(Br)cc1C(=O)O	-0.24
CC(=O)c1ccc(N2CCN(C(=O)CCCn3c(=S)[nH]c4cc5c(cc4c3=O)OCO5)CC2)cc1	2.56
Cc1ccc(OCC(O)Cn2c3ccccc3c3ccccc32)cc1 (stereo unspecified)	-0.222
O=C(NC(=S)Nc1nc2ccccc2s1)c1ccco1	8.72 (active)
CC(=O)NC1=NN(C(C)=O)C(C)(CS(=O)(=O)c2ccc(C)c(C)c2)S1 (stereo unspecified)	-0.323
CC(C)CNC(=S)N1CCN(C(c2ccccc2)c2ccccc2)CC1	-0.358
CCN1CCCC1CNC(=O)c1c(O)c2c([nH]c1=O)CCCC2 (stereo unspecified)	-0.0826
Clc1ccc(Cc2ccc(SCc3ccccc3)nn2)c(Cl)c1	3.48 (active)
C=CCNC(=S)NNC(=O)COc1c(Cl)cc(Cl)cc1Cl	0.71
CCCCSc1nc2ccccc2n1CC(=O)O	-0.412
CCOC(=O)c1c(C)[nH]c(C(=O)COC(=O)/C=C/c2ccc3c(c2)OCO3)c1C	0.00271
Cc1onc(-c2ccccc2)c1C(=O)NC(=S)Nc1sc2c(c1C#N)CCCC2	4.1 (active)
O=C(O)c1ccc(CNCc2ccc(Cl)cc2Cl)cc1	-0.14
CCN(CC)C(=O)COc1ccc2oc(C)c(C(=O)OC)c2c1	3.23 (active)
Cc1nn(C)c(Cl)c1NC(=O)OCc1ccccc1	-0.064
O=C(NC(C(=O)O)c1ccccc1)c1ccccc1 (stereo unspecified)	0.488
O=C(N/C=C\c1ccccc1)NCc1ccc(Cl)cc1	0.197
CC(C)COC(=O)c1cc(=O)[nH]c2ccccc12	1.23
O=C(NCC(=O)N(c1ccccc1)C(C(=O)NC1CCCC1)c1ccncc1)c1ccco1 (stereo unspecified)	-0.115
Cc1ccc2nc3ccc(N4CCCCCCC4)nn3c(=O)c2c1	-0.682
O=C1c2cccc3cccc(c23)C(=O)N1CCN1CCN(C(=S)Nc2ccc(F)cc2)CC1	-0.203
C=CCn1c(NC(=O)CC)c(C(=O)OCC)sc1=S	-0.979

Structure (SMILES)	z-score
Cc1cccc(C)c1NC(=O)C(NC(=O)c1ccccn1)c1ccc([N+](=O)[O-])cc1 (stereo unspecified)	2.97
COc1cccc(-c2csc(N3CCN(C(=S)Nc4cccc(Cl)c4)CC3)n2)c1	0.143
COc1cc2cnc(Cl)nc2cc1OC	-0.182
Nc1ccc(SC(F)(F)F)cc1C(=O)c1ccccc1	-0.00154
CCC(=O)Nc1c(C(=O)N2CCCCCC2)cnn1-c1ccc(C)c(C)c1	2.47
COc1ccc(OC(C)C(=O)N2CCC(C)CC2)cc1 (stereo unspecified)	0.926
COC(CNC(=O)Cn1ncc2ccsc2c1=O)OC	-0.112
CCN(CC)C(=O)COc1cc(C)cc2oc(=O)cc(-c3ccccc3)c12	-0.189
CCCN1CCC(NC(=S)Nc2ccc(C(=O)OCC)cc2)CC1	-0.26
c1ccc(COc2ccc(OCCCCN3CCCC3)cc2)cc1	0.565
COc1ccc(-c2csc(NC(=O)c3nc(-c4ccccc4)oc3C)n2)cc1	0.528
CCOc1ccc2ccccc2c1/C=N/NC(=O)CNC(=O)Cc1ccccc1	-0.191
Cc1cccc(SCc2noc(C(=O)NC(C)C)c2C(=O)O)c1	-0.0231
COc1ccc(S(=O)(=O)NCc2csc(-c3cccnc3)n2)cc1	-0.168
CC(C)(C)N1CC2(c3ccccc3)CN(C(C)(C)C)CC(c3ccccc3)(C1)C2=O	1.19
CCC(=O)Nc1c(-c2ccc(OC)cc2)c(=O)c2ccccc2n1C	2.76
COc1ccc(N2C(=O)CC(N3CCN(c4ccc(C(=O)c5cccnc5)cc4)CC3)C2=O)cc1 (stereo unspecified)	-0.186
Cc1cncn1CCc1nc2c3ccccc3nc(=S)n2[nH]1	-0.535
COc1ccc(C(=O)Nc2cc(OC)c(NC(=O)c3ccco3)cc2OC)cc1	-0.196
CC(C)COP(=O)(c1ccc(N(C)C)cc1)C(Nc1ccccc1)c1ccccc1 (stereo unspecified)	-0.803
O=C(COC(=O)c1ccc(-c2nnc(-c3ccccc3)o2)cc1)c1ccccc1	-0.145
Cc1cc(C)n2nc(C(=O)OCC(=O)Nc3ccc4c(c3)OC(F)(F)O4)nc2n1	-0.0308
CNC(=O)c1[nH]cnc1C(=O)Nc1ccccc1C	0.825
